This note sets out measurements from PubChem BioAssay (EPA / NIEHS).

Inconclusive results are not listed. Calls of active or inactive are those of the source. How the source made its calls: active means hit-call score of the fitted dose curve at least 0.9, where 1 is the maximum; inconclusive means response in the unintended direction; inactive means score below 0.9.

The term AC50 denotes the midpoint of the concentration-response curve, whichever way the signal moves.

Norway rat Vesicular Monoamine Transporter (VMAT2), neurotransmitter transporter, Slc18a2 (gene 25549), sequence (Q01827 whole entry, looked up): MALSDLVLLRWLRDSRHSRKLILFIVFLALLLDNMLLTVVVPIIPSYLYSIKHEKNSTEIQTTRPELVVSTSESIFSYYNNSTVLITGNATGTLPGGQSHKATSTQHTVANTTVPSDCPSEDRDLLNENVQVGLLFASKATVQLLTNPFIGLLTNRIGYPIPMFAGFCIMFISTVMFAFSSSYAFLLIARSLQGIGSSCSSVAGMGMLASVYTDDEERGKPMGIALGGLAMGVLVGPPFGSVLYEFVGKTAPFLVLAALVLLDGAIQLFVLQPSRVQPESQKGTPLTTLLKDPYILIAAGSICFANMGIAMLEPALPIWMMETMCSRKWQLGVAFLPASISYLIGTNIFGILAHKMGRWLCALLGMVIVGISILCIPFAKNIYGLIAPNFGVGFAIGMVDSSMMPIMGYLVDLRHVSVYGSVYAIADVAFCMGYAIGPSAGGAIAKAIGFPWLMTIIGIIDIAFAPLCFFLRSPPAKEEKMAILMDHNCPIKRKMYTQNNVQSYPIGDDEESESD
mouse Estrogen Receptor alpha (Era), Esr1 (gene 13982), sequence (P19785 whole entry, looked up): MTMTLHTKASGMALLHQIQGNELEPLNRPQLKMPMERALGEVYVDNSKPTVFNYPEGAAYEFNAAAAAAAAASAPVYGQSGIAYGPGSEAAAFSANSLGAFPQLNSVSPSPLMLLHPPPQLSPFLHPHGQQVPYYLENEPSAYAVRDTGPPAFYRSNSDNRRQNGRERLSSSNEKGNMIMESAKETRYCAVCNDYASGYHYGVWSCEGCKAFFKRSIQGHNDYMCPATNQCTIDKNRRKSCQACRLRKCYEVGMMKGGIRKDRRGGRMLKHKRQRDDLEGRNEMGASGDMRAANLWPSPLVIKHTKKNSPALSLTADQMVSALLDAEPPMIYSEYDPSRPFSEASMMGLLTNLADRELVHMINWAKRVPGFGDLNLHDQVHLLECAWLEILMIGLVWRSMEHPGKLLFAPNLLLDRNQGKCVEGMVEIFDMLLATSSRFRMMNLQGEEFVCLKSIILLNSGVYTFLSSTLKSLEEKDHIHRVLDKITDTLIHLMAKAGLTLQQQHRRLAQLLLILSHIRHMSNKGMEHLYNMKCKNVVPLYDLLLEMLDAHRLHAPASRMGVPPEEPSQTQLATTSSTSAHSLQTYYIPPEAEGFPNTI

The target in one assay is human Dopamine Transporter (DAT), SLC6A3 (gene 6531) (UniProt Q01959). Put plainly: NVS_TR_hDAT: NovaScreen (NVS) Transporter Assay for human Dopamine Transporter (DAT) (AID 2283374).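 Further: activity means loss of bound radioligand signal relative to DMSO.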 The procedure, abridged: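 Cell-free radioligand displacement binding at human DAT, 1 h after dosing, with filtration and scintillation counting. Primary screen in duplicate at 25 uM, actives then in concentration series. Loss of bound signal versus DMSO scored.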
human Dopamine Transporter (DAT), SLC6A3 (gene 6531), sequence (Q01959 whole entry, looked up): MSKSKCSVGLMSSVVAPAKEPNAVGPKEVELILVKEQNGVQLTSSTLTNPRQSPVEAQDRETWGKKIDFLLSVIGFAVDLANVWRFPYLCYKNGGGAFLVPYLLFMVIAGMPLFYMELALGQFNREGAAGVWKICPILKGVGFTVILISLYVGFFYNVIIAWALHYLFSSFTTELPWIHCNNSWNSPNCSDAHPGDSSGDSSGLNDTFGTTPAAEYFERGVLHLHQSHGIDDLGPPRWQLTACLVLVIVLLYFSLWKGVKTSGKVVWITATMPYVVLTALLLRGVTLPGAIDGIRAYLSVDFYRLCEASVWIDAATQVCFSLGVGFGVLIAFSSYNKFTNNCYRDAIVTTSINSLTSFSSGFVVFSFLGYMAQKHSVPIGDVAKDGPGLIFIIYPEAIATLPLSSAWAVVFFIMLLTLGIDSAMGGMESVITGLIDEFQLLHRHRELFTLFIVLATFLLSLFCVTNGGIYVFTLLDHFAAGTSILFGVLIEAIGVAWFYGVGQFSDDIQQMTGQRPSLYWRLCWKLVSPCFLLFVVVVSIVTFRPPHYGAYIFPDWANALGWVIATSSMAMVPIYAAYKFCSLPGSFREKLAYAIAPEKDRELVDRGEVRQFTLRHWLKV
As to `Cc1cc(C)c(C(=O)P(=O)(c2ccccc2)c2ccccc2)c(C)c1`, the AC50 is 13.6 µM (active).

Turning to `CC(=O)c1ccc(-c2ccccc2)cc1`, the half-maximal activity concentration (AC50) is 10.9 µM (active).

In the case of `CC(C)(C)c1ccccc1OP(=O)(Oc1ccccc1)Oc1ccccc1`, the AC50 is 9.69 µM (active).

Turning to `Clc1ccc(Oc2ccccc2)cc1`, the compound was called inactive.

The next assay has as its target Norway rat Vesicular Monoamine Transporter (VMAT2), neurotransmitter transporter, Slc18a2 (gene 25549) (UniProt Q01827). Put plainly: NVS_TR_rVMAT2: NovaScreen (NVS) Transporter Assay for Norway rat Vesicular Monoamine Transporter (VMAT2), neurotransmitter transporter (AID 2283376).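 Further: actives lower the bound radioligand signal below the DMSO level.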 The procedure: NVS_TR_rVMAT2 is a biochemical, single-readout assay that uses extracted gene-proteins from Rat forebrain in a tissue-based cell-free assay. Measurements were taken 1 hour after chemical dosing in a 96-well plate.NVS_TR_rVMAT2 is one of one assay component(s) measured or calculated from the NVS_TR_rVMAT2 assay. It is designed to make measurements of radioligand binding, a form of binding reporter, as detected with scintillation counting signals by Filter-based radiodetection technology.Data from the assay component NVS_TR_rVMAT2 was analyzed into 1 assay endpoint. This assay endpoint, NVS_TR_rVMAT2, was analyzed in the positive analysis fitting direction relative to DMSO as the negative control and baseline of activity. Using a type of binding reporter, loss-of-signal activity can be used to understand changes in the binding as they relate to the gene Slc18a2. Furthermore, this assay endpoint can be referred to as a primary readout, because the performed assay has only produced 1 assay endpoint. To generalize the intended target to other relatable targets, this assay endpoint is annotated to the transporter intended target family, where the subfamily is vesicular transporter.
Binding assays used specific radioligands (tritiated, iodinated) with non-radioactive competitive displacement ligands in agonist or antagonist protocols (as indicated) and various reference compounds and inhibitors to titrate specific binding to receptors and transporters. Most enzyme assays (CYPs, kinases, phosphatases, proteases, HDACs) used recombinant protein and specific substrates (fluorescence mostly, some colorimetric and radioactive) and inhibitors, followed by a biochemical separation of substrate and product. All assays for the biochemical HTS were initially run in duplicate at a single concentration (10 uM for CYP450 assays and 25 uM for all others). […] Each assay was run with positive and negative controls, and concurrent controls on every plate. The follow-up (secondary) screen tested active chemical-pairs in concentration series, as well as a few additional assays not tested in the primary screen, some selected negative inactives, and several cases re-run in the concentration series for confirmatory purposes.
As for `O=C(O)C(Cl)Cl`, the outcome was inactive.

Consider `O=P(OCC(Br)CBr)(OCC(Br)CBr)OCC(Br)CBr` (stereo unspecified), for which the result was inactive.

`OCC1CO1` (stereo unspecified): the result was inactive.

Turning to `Cn1[nH]nnc1=S`, the call was inactive.

Consider `Oc1ccc(I)cc1`, for which the result was inactive.

In the case of `CC(Cc1ccc(OCC(=O)O)cc1)NCC(O)c1csc(C(F)(F)F)n1` (stereo unspecified), the compound was called inactive.

As to `N#C/C=C/c1ccccc1`, the compound was classed as inactive.

A further assay has as its target mouse Estrogen Receptor alpha (Era), Esr1 (gene 13982) (UniProt P19785). Put plainly: NVS_NR_mERa: NovaScreen (NVS) Nuclear Receptor Binding Assay for mouse Estrogen Receptor alpha (Era) (AID 2283378).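 Further: hit means loss of bound radioligand signal relative to DMSO.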 The procedure, abridged:
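Test chemicals competed against a specific radioligand for binding to cell-free mouse Era. Duplicate wells at 25 uM were read 18 hours later by filter-based radiodetection, with loss of signal against DMSO scored as activity.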
Turning to `CCOP(=S)(Oc1ccc([N+](=O)[O-])cc1)c1ccccc1` (stereo unspecified), the compound was classed as inactive.

With `O=P1(N(CCCl)CCCl)NCCCO1` (stereo unspecified), the result was inactive.

As to `CO/N=C(/C(=O)OC)c1ccccc1COc1ccccc1C`, the outcome was inactive.

As for `c1nc[nH]n1`, the compound was called inactive.

For `O=[N+]([O-])c1ccccc1`, the outcome was inactive.

With `CC(Cl)(Cl)C(=O)O`, the result was inactive.

Take `ClC(Cl)(Cl)c1ccccc1`: the result was inactive.

As for `CCCCc1ccc(O)cc1`, the result was inactive.

For a further assay, the target named is Agonist Androgen Response Element (ARE), AR (gene 367) (UniProt P10275). The experiment in a line: OT_AR_ARELUC_AG_1440: Odyssey Thera (OT) 24-hour CHO-K1 Luciferase Assay for Agonist Androgen Response Element (ARE) (AID 2283379). The procedure, abridged: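 CHO-K1 cells carrying an ARE-driven luciferase reporter were exposed to compounds for 24 h. Luminescence was then read after adding a D-luciferin/ATP mix, and activity was scored as a gain in signal over DMSO vehicle.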
Agonist Androgen Response Element (ARE), AR (gene 367), sequence (P10275 whole entry, looked up): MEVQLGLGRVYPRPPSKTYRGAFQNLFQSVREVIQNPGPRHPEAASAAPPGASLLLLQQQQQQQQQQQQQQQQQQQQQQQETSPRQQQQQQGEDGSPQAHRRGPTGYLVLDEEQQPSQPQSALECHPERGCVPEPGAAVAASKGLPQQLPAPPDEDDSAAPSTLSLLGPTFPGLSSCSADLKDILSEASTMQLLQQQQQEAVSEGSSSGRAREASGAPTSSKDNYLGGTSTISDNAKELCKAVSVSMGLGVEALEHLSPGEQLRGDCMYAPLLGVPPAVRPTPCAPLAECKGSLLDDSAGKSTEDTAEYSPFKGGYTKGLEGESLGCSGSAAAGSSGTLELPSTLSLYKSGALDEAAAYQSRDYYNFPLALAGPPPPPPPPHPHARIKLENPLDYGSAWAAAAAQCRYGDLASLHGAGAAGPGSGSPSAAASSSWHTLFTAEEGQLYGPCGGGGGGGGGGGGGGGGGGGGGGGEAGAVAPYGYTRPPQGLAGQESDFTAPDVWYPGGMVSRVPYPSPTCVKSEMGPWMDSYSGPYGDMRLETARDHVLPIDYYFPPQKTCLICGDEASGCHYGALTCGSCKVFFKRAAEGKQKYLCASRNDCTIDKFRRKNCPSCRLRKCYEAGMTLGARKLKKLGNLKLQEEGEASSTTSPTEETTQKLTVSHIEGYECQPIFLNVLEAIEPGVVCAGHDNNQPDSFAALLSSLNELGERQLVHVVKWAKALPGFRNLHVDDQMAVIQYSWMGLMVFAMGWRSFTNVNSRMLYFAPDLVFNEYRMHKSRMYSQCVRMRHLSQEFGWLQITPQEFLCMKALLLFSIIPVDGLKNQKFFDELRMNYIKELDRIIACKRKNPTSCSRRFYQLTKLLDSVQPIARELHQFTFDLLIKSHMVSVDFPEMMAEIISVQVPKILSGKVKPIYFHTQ
As for `c1cc2c3c(cccc3c1)CC2`, the result was inactive.

For the compound `O=P(OCC(Br)CBr)(OCC(Br)CBr)OCC(Br)CBr` (stereo unspecified), the compound was called inactive.

As to `CCCCC(CC)COP(=O)(Oc1ccccc1)Oc1ccccc1` (stereo unspecified), the call was inactive.

For `CO/N=C(/C(=O)OC)c1ccccc1COc1ccccc1C`, the outcome was inactive.

As for `CCN(CC)c1ccccc1`, the result was inactive.

Regarding `CC(C)(C)N(NC(=O)c1ccc(Cl)cc1)C(=O)c1ccccc1`, the compound was classed as inactive.

With `[N-]=[N+]=[N-]`, the result was inactive.
